{
  "source": "PubChem BioAssay AID602400",
  "about": "(Sanford-Burnham Center for Chemical Genomics, 2012)",
  "note": "Calls of active or inactive are those of the source. No rule for the calls is given here.",
  "data": [
    {"test": "off-target activity on Bfl-1 – biochemical, set 4, counter-screen for UBC13 polyubiquitination inhibitor project, SAR follow-up (AID 602400)", "conditions": "Bfl-1 counterscreen for UBC13 inhibitors", "values": [
      {"smiles": "O=C(C1CCN(c2ncnc3c2nc2n3CCCCC2)CC1)N1CCN(c2ncccn2)CC1", "IC50": "> 100 µM (inactive)"},
      {"smiles": "COc1cc(Cl)c(C)cc1NC(=O)C1CCN(c2ncnc3c2nc2n3CCCCC2)CC1", "IC50": "> 100 µM (inactive)"},
      {"smiles": "CN(CCNC(=O)C1CCN(c2ncnc3c2nc2n3CCCCC2)CC1)Cc1ccccc1", "IC50": "> 100 µM (inactive)"}
    ]}
  ]
}
